# Activity calls are given as the source filed them. No rule for the calls is given here.
# System: Aerobactin synthetase IucA (Klebsiella pneumoniae hvKP1)
# Test: IucA enzyme inhibition, primary screen, biochemical, Spectrum library (AID 1346200);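 also: 100% = wells without compound and 0% = wells lacking enzyme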
# Details: malachite green pyrophosphate, A620, at 8 µM, active compounds read low
row,Compound,activity remaining
1,C=CC(C1=CC(=O)C=CC1=O)c1ccccc1 (stereo not drawn),119% (inactive)
2,CCN(CC)CCNc1ccc(CO)c2sc3ccccc3c(=O)c12,114% (inactive)
3,O=C(/C=C/c1ccc(O)c(O)c1)OC(Cc1ccc(O)c(O)c1)C(=O)O (stereo not drawn),116% (inactive)
4,COc1cc(/C=C/C(=O)O)cc(OC)c1OC,111% (inactive)
5,CCCCCc1c2c(cc(O)c1C(=O)O)OC(=O)c1c(cc(OC)cc1C(=O)CCCC)O2,121% (inactive)
6,CCC(C)C(=O)O[C@@H]1C[C@@]2(C)[C@H](c3ccoc3)OC(=O)CC23OC2(C)OC34[C@H](OC(=O)C(C)C)[C@@]3(O)[C@@H](OC(=O)C5(C)OC5C)[C@@]5(C)C[C@]3(O)[C@@](C)([C@H]5CC(=O)OC)C14O2 (stereo partly drawn),112% (inactive)
7,Cc1cccc(C)c1NC(=O)C1CCCCN1C (stereo not drawn),123% (inactive)
8,O=C1[C@H](CCC(O)c2ccc(F)cc2)[C@@H](c2ccc(O)cc2)N1c1ccc(F)cc1 (stereo partly drawn),122% (inactive)
9,CN(Cc1cc(Br)cc(Br)c1N)C1CCCCC1,112% (inactive)
10,C[C@@H]1CC[C@H]2[C@@H](C)C(O)O[C@@H]3OC4(C)CC[C@@H]1[C@]32OO4 (stereo partly drawn),106% (inactive)
11,CCCCCCCCCCCCCCCC(=O)OC/C=C(C)/C=C/C=C(C)/C=C/C1=C(C)CCCC1(C)C,89% (inactive)
12,COC(=O)C[C@@H]1C2(C)C(=O)[C@@H](CC3=C4C=C(OC)O[C@@H](c5ccoc5)[C@]4(C)CCC32)[C@H](O)C1(C)C (stereo partly drawn),93.6% (inactive)
13,CCOC(N)=O,107% (inactive)
14,Cc1cc(NS(=O)(=O)c2ccc(N)cc2)no1,110% (inactive)
15,O=C(Cc1ccccc1)NO,109% (inactive)
16,CC1=C(C(=O)O)N2C(=O)[C@@H](NC(=O)[C@H](N)C3=CCC=CC3)C2SC1 (stereo partly drawn),103% (inactive)
17,COC(=O)C1=CO[C@@H](O[C@@H]2O[C@H](CO)[C@@H](O)[C@H](O)[C@H]2O)[C@@H]2[C@@H](C)CC(=O)[C@]12O,109% (inactive)
18,CCCCC(=O)O[C@]1(C(=O)CO)CCC2C3CCC4=CC(=O)CC[C@]4(C)C3[C@@H](O)C[C@@]21C (stereo partly drawn),111% (inactive)
19,COc1cc(NS(=O)(=O)c2ccc(N)cc2)nc(OC)n1,90.2% (inactive)
20,COC(=O)c1c(C)c2c(c(C)c1O)OC(=O)c1c(C)c(Cl)c(O)c(Cl)c1O2,111% (inactive)
21,Cn1c(=O)c2c(ncn2CC(O)CO)n(C)c1=O (stereo not drawn),104% (inactive)
22,CC(=O)/C=C\[C@@H]1[C@@]2(C)CCCC(C)(C)C2CC[C@@]1(C)O (stereo partly drawn),95.5% (inactive)
23,CC(=O)O[C@@H]1CC2C(C)(C)[C@H](O)C[C@H](O)[C@]2(C)C2CC[C@@]3(C)C(=CC(=O)O[C@H]3c3ccoc3)[C@@]21C (stereo partly drawn),102% (inactive)
24,COC(=O)CCC(C)C1CCC2C3CC[C@@H]4C[C@H](O)CC[C@]4(C)C3C[C@H](O)[C@]12C (stereo partly drawn),120% (inactive)
25,C[C@H]1CC2C([C@@H](O)C[C@@]3(C)C2CC[C@]3(O)C(=O)CO)[C@@]2(C)C=CC(=O)C=C12 (stereo partly drawn),115% (inactive)
26,C=C(C)C1(O)OC(=O)C=C1OC (stereo not drawn),124% (inactive)
27,O=C(O)CCCCC1SCC2NC(=O)NC21 (stereo not drawn),121% (inactive)
28,COc1ccc([C@@H]2CC(=O)c3c(O)cc(O[C@@H]4O[C@H](CO[C@H]5O[C@@H](C)[C@H](O)[C@@H](O)[C@H]5O)[C@@H](O)[C@H](O)[C@H]4O)cc3O2)cc1O,102% (inactive)
